# Assay results reported in ChEMBL document CHEMBL1157539, “Thousands of chemical starting points for antimalarial lead identification” (Nature, 2010).
# Tested on: HepG2
# Test: GSK_TCMDC: Percent inhibition of human HepG2 cell line. Test compounds present at 10uM.
# Format: functional
row,Compound,Inhibition [%]
1,Cl.O=C(N[C@@H](Cc1cc(F)cc(F)c1)[C@H](O)CNCc1cccc(C(F)(F)F)c1)c1cc(C2CCCC2)cc(N2CCCC2=O)c1,37
2,CC1(C)NC(N)=NC(=N)N1OCc1ccc2ccccc2c1CON1C(=N)N=C(N)NC1(C)C,8
3,COc1cc(C)nc2ccc(NC(=O)Nc3ccccc3[N+](=O)[O-])cc12,6
4,Cc1cc(CN2CC[C@H](NC(=O)c3ccc(Cl)c(Cl)c3)C2)ccc1OCCN1CCCC1.O=C(O)C(F)(F)F,56
5,O=C(Nc1ccc(Cn2ncc(N3CCCNCC3)c(Cl)c2=O)cc1)Nc1cccc(C(F)(F)F)c1.O=C(O)C(F)(F)F,20
6,Oc1cc(Nc2ccnc3cc(I)ccc23)ccc1F,0
7,CN1CCN(CCCN(Cc2ccc(-c3cccc(CNCc4ccc5c(c4)OCO5)c3)cc2)C(=O)NC2CCCCC2)CC1.O=C(O)C(F)(F)F,31
8,CCOc1cc(C)ccc1N1CCN(CCN2CCC(NC(=O)c3ccc(-c4ccc(C#N)cc4)cc3)CC2)CC1,9
9,CC(C)N1CCN(C(=O)c2ccc(CN(C)CCCN3CCN(c4cccc(Cl)c4Cl)CC3)s2)CC1.Cl,74
10,Cc1[nH]c(C)c(-c2ccc(-c3ccc(Cl)cc3)cc2)c(=O)c1Cl,0
11,O=C(O)C(F)(F)F.OCCN1CCN(Cc2ccc(-c3ccc(-c4nc5cc(C(F)(F)F)ccc5[nH]4)s3)cc2)CC1,65
12,OC(CNc1ccnc(Nc2cccc(Cl)c2)n1)c1cccc(F)c1 (stereo unspecified),16
13,CC[C@H](NC(=O)c1ccc(NC(=O)OC(C)(C)C)cc1)C(=O)N[C@@H](CO)C(=O)NCCCCc1ccccc1,0
14,CC1CCC(C[C@@H](C(=O)N[C@@H](CCC(=O)N2CCCCC2)C(=O)Nc2nccs2)[C@H](C(C)C)N(O)C=O)CC1 (stereo partly specified),38
15,O=C(Nc1ccc(C(F)(F)F)cc1)NC1CCN(c2ccnc3ccccc23)C1.O=C(O)C(F)(F)F (stereo unspecified),13
16,CCCCNC(=O)[C@H](CC1CCCCC1)NC(=O)c1ccc(O)c(-c2ccc(Cl)c(Cl)c2)c1,0
17,COc1cc(-c2nc3c4ccccc4c4ccccc4c3[nH]2)cc(OC)c1OC,4
18,CCN1CCC(N(Cc2ccc(-c3ccc(C(F)(F)F)cc3)cc2)C(=O)Cn2c(CCc3cccc(F)c3F)nc(=O)c3ccccc32)CC1.O=C(O)C(O)C(O)C(=O)O,99
19,COc1ccc(-c2c(C(F)(F)F)nn(C)c2NC(=O)Nc2ccc(F)cc2F)cc1,8
20,CC(C)CC(=O)Nc1cc(=O)[nH]c2nc(-c3ccccc3)nn12,0
21,COc1ccc2nccc([C@@H](O)CN3CCC(NCc4cc5ccc(Cl)cc5[nH]4)CC3)c2c1.O=C(O)C(=O)O,30
22,Cc1cccc2nc(-c3cccc(-c4ccc(NC(=O)NC(C)C)cc4)c3)[nH]c12,30
23,c1ccc(OCCCCN2CCCCC2)cc1,2
24,COc1ccc2nccc([C@@H](O)CN3CCC(NCc4cc5cccc(O)c5c(=O)[nH]4)CC3)c2c1.Cl,8
25,Cc1nc2ccc3ccc(CNc4ccc5c(c4)CN([C@H](CCC(=O)O)C(=O)O)C5=O)cc3c2c(=O)[nH]1,38
26,CCCCCCSc1nnc(COc2cccc3ccccc23)n1-c1ccc(OC)cc1,19
